Screening results from PubChem.
Compounds with a hit are over-represented: about 5.2% of the library has one in this group of screens.
ALR H2O2 inh: human ALR oxidase inhibition via reduced H2O2 | inhibition, % (no concentration beside the values) | 290,000 compounds, 3.8% hits | purified ALR, DTT oxidation, H2O2 HRP-luminol luminescence | AID 485317 | P55789;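 active = mean replicate inhibition above about 79%, with every replicate also reaching it, limit read from the data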
Target sequence (P55789 whole entry, looked up): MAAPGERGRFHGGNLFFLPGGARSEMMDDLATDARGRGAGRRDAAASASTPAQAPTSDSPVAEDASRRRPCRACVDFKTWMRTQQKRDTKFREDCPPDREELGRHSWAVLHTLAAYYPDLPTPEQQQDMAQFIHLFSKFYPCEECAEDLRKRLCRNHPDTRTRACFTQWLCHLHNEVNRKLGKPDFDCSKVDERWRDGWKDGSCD
A3A deaminase: inhibitors of human APOBEC3A DNA deaminase; inhibition, % at 20 µM; 330,000 compounds, 0.41% hits; P31941; recombinant A3A, FAM/TAMRA ssDNA deamination fluorescence;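 active = at least 40% inhibition at 20 µM here, with at most 30% in a related deaminase screen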;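 also: plate controls were A3A with DMSO for no effect and wells lacking A3A enzyme for full effect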
Target sequence (P31941 whole entry, looked up): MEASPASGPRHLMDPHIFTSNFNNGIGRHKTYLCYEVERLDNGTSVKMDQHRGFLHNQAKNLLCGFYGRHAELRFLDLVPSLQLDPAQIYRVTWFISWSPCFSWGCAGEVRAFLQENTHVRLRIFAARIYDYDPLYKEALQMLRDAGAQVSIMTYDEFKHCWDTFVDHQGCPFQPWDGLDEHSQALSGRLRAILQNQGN
A3G deaminase: blocks human APOBEC3G single-stranded DNA deamination | 330,000 compounds, 0.28% hits | Q9HC16 | recombinant A3G, ssDNA deamination FAM/TAMRA fluorescence | inhibition, % at 20 µM | AID 493012;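 active = inhibition of at least 40% at 20 µM, with no more than 30% in the related APOBEC3A deaminase screen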;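 also: plate controls were DMSO wells with A3G for no effect and wells lacking A3G enzyme for full effect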
Yeast superoxide: yeast age-related superoxide inhibition as caloric restriction mimetic. S. cerevisiae aged cells, superoxide DHE fluorescence; stronger effect = lower value. superoxide response (% of plate mean), % at 10 µM. 330,000 compounds, 0.18% hits;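 active = superoxide response under a set limit, about three screen SD below normal, cut at about 65% in these data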;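 also: yeast aged for seven days with compound at 30 °C before DHE staining; 100% = average MFI of all compound-treated wells on the plate with controls excluded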
CendR NRP1 mod: modulators of CendR peptide binding to human neuropilin-1 | O14786 | FAM-RPARPAR peptide binding to NRP-1, fluorescence polarization | AID 602438 | inhibition, % at 25 µM | 360,000 compounds, 0.85% hits;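 active = inhibition or corrected inhibition above about 18%, plus a signal ratio from 0.5 to 1.5, limit read from the data, passing the limit was not always enough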
PfM18AAP inh-1: blocks P. falciparum M18 aspartyl aminopeptidase; recombinant PfM18AAP, H-Glu-NHMec fluorogenic cleavage; inhibition, % at 7.35 µM; 290,000 compounds, 1.2% hits;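 active = inhibition above the campaign mean inhibition over all tested compounds plus 3 SD, cut at about 28% in these data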;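 also: 0% = plate median of test compound wells and 100% = 2 mM ZnCl2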
PfM18AAP inh-2: confirmation of Plasmodium falciparum M18 aspartyl aminopeptidase inhibitors; shares compounds with PfM18AAP inh-1; inhibition, % at 7.35 µM; recombinant PfM18AAP, H-Glu-NHMec fluorogenic cleavage; 2,400 compounds, 28% hits;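 active = mean inhibition over replicate wells above the hit cutoff set for the earlier primary screen, cut at about 29% in these data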;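 also: 0% = median of test compound wells and 100% = 2 mM ZnCl2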
CTSL1 counter: counter-screen for PFM18AAP inhibitors: confirmation of human cathepsin L inhibitors | shares compounds with PfM18AAP inh-1 | purified cathepsin L1, Z-Leu-Arg-MCA fluorescence | inhibition, % at 5.96 µM | 2,400 tested, under 10 active;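 active = average inhibition across replicates above the hit cutoff set in the earlier primary screen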;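 also: 0% = median of test compound wells and 100% = Z-Phe-Ala-diazomethylketone 1 µM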
Active calls of the source: *; nt = not tested or not shown.

SMILES | ALR H2O2 inh | A3A deaminase | A3G deaminase | Yeast superoxide | CendR NRP1 mod | PfM18AAP inh-1 | PfM18AAP inh-2 | CTSL1 counter
O=C(CNCc1ccc(Cl)cc1)Nc1ccc(C(=O)N2CCCCCC2)cc1 | -3 | -4 | -8 | 106 | 12 | 4 | nt | nt
O=C(COc1ncnc2sccc12)Nc1ccc(F)cc1F | 2 | 1 | 6 | 93 | -2 | 6 | nt | nt
COc1cccc(CN(C)C(=O)CNC(=O)c2ccc3c(c2)OCO3)c1OC | -1 | -6 | 4 | 95 | -4 | 9 | nt | nt
O=C(Cc1cccs1)NNC(=S)NC(=O)c1ccco1 | 42 | 1 | 4 | 122 | -7 | 34* | -16 | -3
O=c1/c(=C/c2cccc3ccccc23)sc2ncnn12 | -17 | -4 | -5 | 81 | -7 | 44* | 35* | -5
COc1cccc2c(N/N=C/c3ccc(O)c(O)c3)cc(C)nc12 | 99* | -4 | -2 | 97 | 3 | 56* | 32* | -1
Cc1nc(C(=O)NCCC(C)C)sc1C1(C)CC(c2ccccc2)=NO1 (stereo not drawn) | nt | -5 | -7 | 101 | 10 | nt | nt | nt
CC(C)N=c1scc(-c2cccs2)n1/N=C/c1ccc(O)c(O)c1O | 88* | 9 | 5 | 99 | -3 | 39* | -40 | -3
Oc1ccc(/C=N/Nc2cc(N3CCCC3)nc(N3CCCC3)n2)cc1O | 90* | 2 | 4 | 97 | 4 | 40* | 27 | 4
COc1cc(/C=N\Nc2nncn2N)ccc1OC(C)=O | 26 | -7 | -8 | 98 | -13 | 53* | -4 | 5
COc1cc(/C=N/NC(=S)Nc2cccc(S(=O)(=O)N(C)C)c2)cc(OC)c1O | nt | -3 | -3 | 98 | -13 | 43* | 26 | -1
Cc1cc(NN)nc(NS(=O)(=O)c2ccccc2Cl)n1 | 36 | 1 | -7 | 96 | 10 | 39* | -2 | 2
O=C(O)c1c[nH]c(=S)n1-c1ccc(F)cc1 | 26 | -2 | 1 | 93 | 17 | 51* | 39* | -2
Cc1ccc(S(=O)(=O)N2CCN(C(=O)CSC3CCCC3)CC2)c(C)c1 | -31 | 2 | 3 | 102 | -4 | 1 | nt | nt
C/C(=N\Nc1ncc(Cl)cc1Cl)c1ccccn1 | nt | nt | nt | nt | 144 | 38* | -11 | -9
CCN(CC)c1ccc([N+](=O)[O-])cc1/C=N/NC(=O)CC#N | 9 | 0 | -4 | 99 | 2 | 24 | nt | nt
O=C(CSC1=NCCN1)C1COc2ccccc2O1 (stereo not drawn) | 93* | -2 | -2 | 116 | 11 | 42* | -37 | 0
O=C(O)/C(=C\c1ccc(Cl)c([N+](=O)[O-])c1)c1ccc(S(=O)(=O)N2CCCCC2)s1 | -4 | 4 | 0 | 101 | -27 | 0 | nt | nt
CCOc1ccc(C(=O)n2cnnc2N)cc1 | nt | -6 | -4 | 104 | -1 | 48* | 56* | 1
Cc1cc(C)c(/C=C(\C#N)S(=O)(=O)c2ccccc2)[nH]1 | nt | 3 | -2 | 96 | -15 | -4 | nt | nt
Cc1cc(/C=C2\SC(=O)N(C)C2=O)c(C)n1-c1ccc(O)cc1 | 15 | -6 | -2 | 104 | -11 | 33* | -48 | -2
O=C(Nc1ncn[nH]1)C(F)(F)C(F)F | -4 | -3 | -6 | 84 | -5 | 32* | 8 | -8
COc1ccc(NC(=O)CCNC(C)=O)cc1NS(=O)(=O)c1ccc(F)cc1 | nt | -2 | 14 | 85 | -9 | 2 | nt | nt
O=C(Nc1ccccc1O)c1ccccc1O | 53 | -3 | -4 | 106 | -13 | 34* | 29* | -5
Cc1csc(=Nc2cccnc2)n1Cc1ccco1 | 34 | -2 | -4 | 92 | -4 | -2 | nt | nt
COc1ccccc1NC(=O)C1CCCN(c2ncnc3c2nc2n3CCCCC2)C1 (stereo not drawn) | 8 | 1 | -4 | 100 | 8 | -5 | nt | nt
